Experimental data from PubChem BioAssay AID828 (The Scripps Research Institute Molecular Screening Center, 2007).
Among all 140,000 compounds or so, about 550 (0.39%) were called active. This excerpt belongs to a sample that is enriched for actives. A number with no mark means an inactive call. No stated cut-off is given here; in the data, active means inhibition above about 27%; inactive means the rest.

The compounds below were run against Galanin receptor type 2 (Homo sapiens) (UniProt O43603) (assay: GALR2 antagonists in receptor-expressing cells, primary screen (AID 828;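 further: cells stimulated with galanin 1-16 at roughly its EC80; 0% = agonist challenge control and 100% = basal control without agonist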)). Settings: antagonist mode, at 4 µM, hits give high values.
Sequence of Galanin receptor type 2 (Homo sapiens) (O43603 whole entry, looked up): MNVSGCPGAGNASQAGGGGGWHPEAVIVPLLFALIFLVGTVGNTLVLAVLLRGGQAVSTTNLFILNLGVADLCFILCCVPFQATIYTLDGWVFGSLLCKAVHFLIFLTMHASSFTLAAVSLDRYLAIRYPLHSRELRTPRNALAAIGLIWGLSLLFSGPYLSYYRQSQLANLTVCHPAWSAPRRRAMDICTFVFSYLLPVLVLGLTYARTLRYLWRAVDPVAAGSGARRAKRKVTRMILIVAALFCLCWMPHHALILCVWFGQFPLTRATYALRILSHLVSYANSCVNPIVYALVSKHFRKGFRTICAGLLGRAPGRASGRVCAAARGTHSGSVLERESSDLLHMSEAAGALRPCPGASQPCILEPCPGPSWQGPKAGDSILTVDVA

| Compound | inhibition |
| --- | --- |
| COc1ccccc1-c1nnc(NC(=O)c2cccc(N3C(=O)CCC3=O)c2)o1 | -8.68% |
| CCCNC(=O)c1ccc(Cl)c(Cl)c1 | 10.1% |
| Cc1cc(C)cc(OCC(=O)Nc2nc3ccc([N+](=O)[O-])cc3s2)c1 | 7.65% |
| S=c1[nH]nc(-c2cccnc2)n1/N=C/C(Cl)=C\c1ccccc1 | 18% |
| Cc1ccc(S(=O)(=O)c2ccc(Oc3ccccc3)cc2)cc1 | -10.2% |
| COCC(C)NC(=O)c1ccc(Cl)c(Cl)c1 (centres undefined) | 27.4% (active) |
| CN(C)c1ccc(-n2cccc2/C=N/n2cnnc2)cc1 | 0.57% |
| CC(Cc1cccs1)NC(=O)c1cccc(Cl)c1 (centres undefined) | 3.36% |
| O=C(N/N=C/c1ccccn1)C12CC3CC(CC(C3)C1)C2 | -0.89% |
| Nc1nc(CC(=O)CSc2ccc(Cl)cc2)nc(Nc2ccc(F)cc2)n1 | 5.35% |
| CCCCc1ccc(NC(=S)N2CCCC(CO)C2)cc1 (centres undefined) | -8.34% |
| O=C(/C=C\c1cn(-c2ccccc2)nc1-c1cccs1)N1CCOCC1 | 13.8% |
| CSc1ccccc1-c1nnc(-c2ccc(Cl)cc2)o1 | 14.1% |
| COc1cccc(-c2ccc(C#N)c(SCC(=O)NCCc3ccc(Cl)cc3)n2)c1 | 6.63% |
| COc1ccc(C2CC(c3cccs3)=NN2C(=O)COC(=O)c2cc3ccccc3cc2O)cc1OC (centres undefined) | 12.7% |
| CCCN(CCC)C(=S)Nc1cc(C(=O)OC)ccc1C(=O)OC | 0.52% |
| Clc1ccc(-c2nnc(SCc3nc4ccccc4s3)o2)cc1 | 12% |
| CN1c2ccccc2-c2nc3ccccc3n2C1c1ccco1 (centres undefined) | -6.2% |
| Cc1ccc(-n2c(C)cc(C(=O)CSc3nnc4ccccn34)c2C)cc1 | 3.5% |
| Cc1ccc(-c2nc3ccccc3[nH]2)cc1N | 4.32% |
| CCCC/C(C)=N/NC(=O)NC1CCCCC1 | 1.57% |
| Cc1ccc(Nc2nc(CSc3nnc(-c4ccncc4)n3-c3ccccc3C)cs2)cc1 | -7.55% |
| Cc1cc(C)c(C#N)c(SCC(=O)NN2CC(=O)N(c3ccccc3F)CC2=O)n1 | 12.2% |
| Cc1cc(Br)ccc1SCC(=O)OCC(=O)NCc1ccc2c(c1)OCO2 | 1.98% |
| COc1ccc(C)cc1NC(=O)c1[nH]c(C)c(C(C)=O)c1C | 27.2% (active) |

| Compound | inhibition |
| --- | --- |
| CC(C)(C)OC(=O)N/N=C/c1ccc(C(=O)O)cc1 | 1.78% |
| Cc1ccc(NC(=O)CSCC(=O)NC2CCCCC2)cc1 | 4.82% |
| Cc1ccc(NN=C2C(=O)OC(C)(C)OC2=O)c(C)c1 | 4.74% |
| C/C(CC1CC(C)(C)OC1=O)=N/Nc1nc(-c2ccccc2)cs1 (centres undefined) | 7.6% |
| COc1ccc(Cl)cc1NC(=O)[C@@H]1CCCN1C(=O)c1cccs1 | -3.13% |
| C=CCNC(=S)NNC(=O)c1ccc(Br)o1 | 0.37% |
| COc1ccc(NC(=O)CN(Cc2ccccc2)S(C)(=O)=O)cc1OC | -9.1% |
| COc1ccc(/C=C/C(=O)Nc2ccc(C34CC5CC(CC(O)(C5)C3)C4)cc2)cc1OC | 27.3% (active) |
| O=C(NCCc1ccccc1)C1CCC(Cn2c(=O)c3ccccc3n(Cc3cccnc3)c2=O)CC1 (centres undefined) | -3.73% |
| Cc1cccc(-n2c(C)cc(/C=N/NC(N)=S)c2C)c1 | -7.75% |
| Cc1nnnn1/C(=C\c1ccccc1)C(=O)OCC(=O)N1CC2(C)CC1CC(C)(C)C2 (centres undefined) | 27.3% (active) |
| CCc1cccc(C)c1NC(=O)COC(=O)Cc1ccsc1 | 5.66% |
| Cc1cc(C)c[n+](-c2nc3ccccc3nc2[N-]S(=O)(=O)c2cccs2)c1 | -5.36% |
| CCn1c(=O)cc(SCC(=O)NCCC2=CCCCC2)c2ccccc21 | -16% |
| Cc1ccc(/C(N)=N/OC(=O)COc2ccc(Cl)c(C)c2)cc1 | 7.55% |
| CCCCCCCCCOC1OC(CO)C(O)C(O)C1NC(C)=O (centres undefined) | -2.61% |
| O=c1c2c(ncn1Cc1ccccc1)nc1n2CCC1 | 11.2% |
| CNC(=O)/C(C#N)=C/c1c(F)cccc1Cl | 20.6% |
| CCCN(CCC)c1c([N+](=O)[O-])c(=O)oc2ccccc12 | 7.9% |
| O=C(CNC(=O)c1ccc(-c2ccccc2)cc1)OCc1ccc(Cl)cc1 | 9.65% |
| C=C1c2cc(CC)ccc2NC(=O)N1c1ccc(C)cc1 | 5.36% |
| O=C(COc1ccccc1F)NNC(=O)c1ccc(N2CCCCC2)c([N+](=O)[O-])c1 | -5.34% |
| COC(=O)COc1ccc2oc(=O)cc(C)c2c1 | 4.15% |
| Clc1ccccc1SCc1nc2ccccc2[nH]1 | 7.26% |
| CC(=O)Nc1ccc(S(=O)(=O)Nc2nc(-c3ccc(C(C)(C)C)cc3)cs2)cc1 | -2.4% |

| Compound | inhibition |
| --- | --- |
| O=C(Nc1ccc(Cl)cc1)c1ccsn1 | 12.1% |
| Cc1cccc(C(=O)NCC(=O)OCC(=O)N2CC3(C)CC2CC(C)(C)C3)c1 (centres undefined) | 1.61% |
| COC(=O)Cc1ccc(N(Cc2ccccc2F)S(=O)(=O)c2ccc(Br)cc2)cc1 | -3.96% |
| CC(=O)Nc1ccc(NC(=O)C(C)OC(=O)c2ccccc2C(=O)c2ccc(Cl)c([N+](=O)[O-])c2)cc1 (centres undefined) | 25.8% |
| CN(c1ccccc1)S(=O)(=O)c1cccc(NC(=O)Cc2c(F)cccc2Cl)c1 | 6.13% |
| CC[C@H]1CN2CCc3cc(OC)c(OC)cc3[C@@H]2C[C@@H]1C[C@H]1NCCc2cc(OC)c(OC)cc21 | 95% (active) |
| COc1ccc(C(=O)Nc2sc(C)c(C)c2CN2CCOCC2)cc1 | 3.47% |
| CCC1C=C(c2ccccc2)C=CN=C1N(CC)CC (centres undefined) | 15% |
| O=C(CC1NCCNC1=O)Nc1cc(Cl)cc(Cl)c1 (centres undefined) | -4.41% |
| CC(=O)COc1ccc2c(-c3ccccc3)cc(=O)oc2c1 | -10.7% |
| O=C(Nc1ccccc1)c1nnsc1S(=O)(=O)c1ccc(Cl)cc1 | 42.4% (active) |
| c1ccc(-c2[nH]ncc2-c2nc3ccccc3[nH]2)cc1 | 0.69% |
| CCOC(=O)NC(=O)CSc1nnc(SCCC(=O)O)s1 | -4.2% |
| O=C(NNC1CC(=O)N(c2cccc(Cl)c2)C1=O)c1cccnc1 (centres undefined) | -6.86% |
| CS(=O)(=O)N(CC(=O)Nc1ccc(Cl)c(Cl)c1)C1CCCCC1 | -3.02% |
| CCOC(=O)C1=C(C)NC(=S)NC1c1cccs1 (centres undefined) | -4.54% |
| COC(=O)c1cc(NC(=O)Cc2ccccc2[N+](=O)[O-])ccc1Cl | 16.4% |
| Cc1ccc(-n2nc(C)c(/C=N/NC(=O)c3cccs3)c2Cl)cc1 | -3.43% |
| CCC(CC)c1nnc(NC(=O)/C=C/c2ccco2)s1 | 8.13% |
| N#Cc1ccccc1Sc1ccccc1C(=O)OCC(=O)NC1CCCCC1 | -1.21% |
| CC(=O)Nc1cc(C(=O)O)ccc1S(=O)(=O)c1ccc(Cl)cc1 | 4.42% |
| O=C(NC(Nc1nc2ccc([N+](=O)[O-])cc2s1)(C(F)(F)F)C(F)(F)F)c1ccccc1 | 88.7% (active) |
| Cc1ccc(F)cc1NC(=O)Cc1nn(C)c(=O)c2ccccc12 | 39.3% (active) |
| COc1cccc(NC(=O)Cc2ccc(C)cc2)c1 | 4.68% |
